Compound activity: PubChem, National Center for Advancing Translational Sciences (NCATS)
NPSR antag: antagonists of human neuropeptide S receptor cAMP signaling | Q6W5P4 | CHO-NPSR cells, cAMP TR-FRET, antagonist mode | Potency, µM (highest dose often 38.3 µM), most hits filed as inhibitors | actives 1% (n = 220,000); note: nearly all actives have a fitted effect of over 50% in size
B2AR arrestin: recruits beta-arrestin to the human beta2-adrenergic receptor; actives 0.02% (n = 330,000); P07550; Potency, µM (top dose mostly 46.1 µM), hits mostly activators; beta-arrestin recruitment to beta2AR, cell-based reporter; AID 492947; note: nearly all actives have a fitted effect of over 65% in size
Target sequence (P07550 whole entry, looked up): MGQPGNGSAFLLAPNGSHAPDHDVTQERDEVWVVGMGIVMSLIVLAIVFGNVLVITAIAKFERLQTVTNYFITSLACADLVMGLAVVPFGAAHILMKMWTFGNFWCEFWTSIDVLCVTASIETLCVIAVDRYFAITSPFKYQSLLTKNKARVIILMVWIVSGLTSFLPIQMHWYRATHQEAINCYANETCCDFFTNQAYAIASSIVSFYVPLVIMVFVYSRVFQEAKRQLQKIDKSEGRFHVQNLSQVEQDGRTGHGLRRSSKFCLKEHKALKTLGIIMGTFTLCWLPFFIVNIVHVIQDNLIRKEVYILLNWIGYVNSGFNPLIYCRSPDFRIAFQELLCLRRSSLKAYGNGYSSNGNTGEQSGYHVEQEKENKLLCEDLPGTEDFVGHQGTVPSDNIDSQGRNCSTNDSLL
Gal4-VP16 FLuc: counter-screen for ROR gamma inhibitors: Gal4-VP16 reporter; Drosophila S2 Gal4-VP16 UAS-luciferase, luminescence, 20 h; Potency, µM (top dose mostly 53.6 µM), hits mostly inhibitors; actives 3.5% (n = 310,000); AID 2546;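 note: Gal4-VP16 expression switched on by copper sulfate through the metallothionein promoter; nearly all actives have a fitted effect of over 50% in size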
RORg inh: inhibitors of mouse ROR gamma transcriptional activity; Drosophila S2 Gal4-RORgamma UAS-luciferase reporter, 20 h; P51450; Potency, µM (highest dose often 53.6 µM), most hits filed as inhibitors; actives 5.4% (n = 310,000); note: nearly all actives have a fitted effect of over 60% in size
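Drosophila Schneider cells stably carrying a metallothionein-driven Gal4 DBD–ROR gamma fusion and a UAS-Photinus luciferase reporter were exposed to compound for 1 hr, then induced with copper sulfate (700 uM final) for 20 hr at ambient temperature before luminescence reading.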
Hits are given with their value; 0 = inactive; ? = inconclusive; - = no result given; [ ] = remark or other dose. The list is not random: actives were taken first. Their share in the collection is about 5.7%. Calls come from the whole dose curve; as a rule, active = well fitted curve in the direction sought with a large enough effect; inconclusive = small, poorly fitted or top-dose-only effect, or another doubt; inactive = no such curve, though single readings can be large; an effect the other way counts as inactive or inconclusive.

SMILES	NPSR antag	B2AR arrestin	Gal4-VP16 FLuc	RORg inh
Cc1cc(N/N=C2/CCCc3ccccc32)nc2ccccc12	?	0	11.2µM	2µM
COc1ccc2c(c1)C(c1ccc(Cl)cc1)NC(=O)C2 (stereo not drawn)	-	0	-	-
COc1ccc(CCNC(=S)Nc2ccccc2C)cc1	0	0	20µM	5µM
Cc1nnc(NC(=O)c2ccc(S(=O)(=O)N3CCc4ccccc4C3)cc2)o1	0	0	5µM	1.3µM
CCOC(=O)c1sc2nc(C)n(N)c(=O)c2c1C	0	0	0	0
CCN(CC)C(=O)CSc1ncnc2c1nnn2-c1ccc(OC)cc1	0	0	0	0
CCCOc1ccc(NC(=O)C2CC(=O)N/C(=N/N=C(C)/C=C/c3ccc(N(C)C)cc3)S2)cc1 (stereo not drawn)	0	0	3.16µM	2.82µM
COc1ccc(-c2n[nH]c(=S)n2-c2cc(OC)ccc2OC)cc1	0	0	0	10µM
Cc1csc(NC(=O)CCCSc2nc3ccccc3s2)n1	0	0	2µM	31.6µM
COc1ccc(C(=O)On2c(-c3ccc(Br)cc3)nc3ccccc3c2=O)cc1	?	0	5µM	7.1µM
COc1ccc(-n2c(=S)[nH]c3c(oc4ccccc43)c2=O)cc1	0	0	4.47µM	2.82µM
N#Cc1c(SCC(=O)Nc2nccs2)nc2c(c1-c1ccco1)CCCC2	0	0	0	10µM
CN1CCN(S(=O)(=O)c2ccc(Sc3nnnn3-c3ccccc3)c([N+](=O)[O-])c2)CC1	0	0	?	7.1µM
Cc1ccnc(NC(=O)/C=C/c2ccccc2[N+](=O)[O-])c1	0	0	0	0
CC(C)CCNC(=O)CCn1c(=S)oc2ccccc21	0	0	0	0
COCCNc1ccnc(-c2c(C)noc2C)n1	-	-	0	0
CCCCc1cc(=O)oc2cc(O)ccc12	0	0	0[10 µM]	0
C[C@H]1C(O)[C@@]23CCC4C5(C=[N+](CCO)C[C@]4(C)CCC5)C2C[C@@H]1C3 (stereo partly drawn)	-	-	0	0
COc1ccc2nc3ccccc3nc2c1N	0	0	15.8µM	?
CCOc1ccc(/C(C)=N/NC(=O)C(OC)c2ccccc2)cc1 (stereo not drawn)	0	0	0	0
COc1ccc(-n2cc(-c3ccccc3)c3c(=O)[nH]cnc32)cc1	0	0	0	0
N#CC(C#N)=C1NC2(CCCCC2)Cc2ccccc21	0	0	0	0
Cc1ccc(NC2=C/C(=N/S(=O)(=O)c3cccs3)c3ccccc3C2=O)cc1C	0	0	0	?
COc1ccc2cc(C(N)=O)/c(=N\NC(=O)c3ccccc3)oc2c1	-	0	?	13µM
Cc1cc2cc(CNC(=S)Nc3ccc(OC(F)F)cc3)ccc2n1C	?	0	0	0
SMILES	NPSR antag	B2AR arrestin	Gal4-VP16 FLuc	RORg inh
CCOc1ccc(NC(=S)NC(=O)C2CCCC2)cc1	-	?	6.3µM	1.1µM
Cc1cc(C)cc(NC(=S)NCc2ccc3[nH]c4c(c3c2)CCCC4)c1	0	0	7.1µM	2.5µM
COc1ccc(OCC(=O)NC(=S)N2CCCc3ccccc32)cc1	0	0	0	?
COC(=O)c1cn(NC(=O)Cc2ccccc2Br)c(=O)c2ccccc12	0	0	0	0
CC1C/C(=C/c2cccn2C)C(=O)/C(=C/c2cccn2C)C1 (stereo not drawn)	?	0	?	13µM
Cc1nnsc1-c1nnc(SCC(=O)c2ccccc2)n1C1CC1	0	0	0	0
CCN(CC)c1ccc(/C=N/Nc2nc3ccccc3[nH]2)cc1	5.01µM	0	3.98µM	3.16µM
COc1ccccc1NS(=O)(=O)c1ccc2oc(=S)[nH]c2c1	0	0	0	0
Cc1cc(CN2CCCCC2C(=O)Nc2ccc(Oc3cccnc3)cc2)oc1C (stereo not drawn)	-	0	0	0
CCOC(=O)CC(=O)CSc1ncnc2c1nnn2-c1ccc(OC)cc1	0	0	0	8.9µM
CC1C(=O)N2CCCc3cc(NC(=O)COc4ccc(Cl)cc4)cc1c32 (stereo not drawn)	-	0	-	-
COc1ccccc1-c1cc(C(F)(F)F)nc(S(C)(=O)=O)n1	7.9µM	0	7.1µM	4µM
